Each structure is given as a SMILES string. Hit rate of the full screen: of about 16,000 compounds, about 5,100 (32%) were called active. Another 25% or so got no clear call; they are omitted. Calls come from the whole dose curve; as a rule, active = well fitted curve in the direction sought with a large enough effect; inconclusive = small, poorly fitted or top-dose-only effect, or effect the other way; inactive = no such curve, though single readings can be large or run the other way. The list shows a part of the results.

The term AC50 denotes the midpoint of the concentration-response curve, whichever way the signal moves.
% is set by controls: 0 for no effect and ±100 for the full control effect.

Cytochrome P450 3A4 (Homo sapiens), sequence (P08684 whole entry, looked up): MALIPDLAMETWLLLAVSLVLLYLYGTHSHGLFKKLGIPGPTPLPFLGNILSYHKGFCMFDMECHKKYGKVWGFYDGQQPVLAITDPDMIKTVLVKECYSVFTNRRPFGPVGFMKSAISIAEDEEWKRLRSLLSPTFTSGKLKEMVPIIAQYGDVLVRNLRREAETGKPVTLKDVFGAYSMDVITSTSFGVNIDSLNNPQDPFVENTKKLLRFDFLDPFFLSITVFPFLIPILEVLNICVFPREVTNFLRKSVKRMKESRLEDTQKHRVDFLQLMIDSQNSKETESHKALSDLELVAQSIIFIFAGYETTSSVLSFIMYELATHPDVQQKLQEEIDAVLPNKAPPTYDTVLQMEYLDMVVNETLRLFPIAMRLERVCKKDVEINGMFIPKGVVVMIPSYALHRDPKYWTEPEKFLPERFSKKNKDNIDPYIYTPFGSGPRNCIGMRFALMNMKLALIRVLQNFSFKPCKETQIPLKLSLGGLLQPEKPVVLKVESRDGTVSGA

This experiment addresses Cytochrome P450 3A4 (Homo sapiens) (UniProt P08684). The experiment can be described thus: Cytochrome panel assay with activity outcomes. Particulars: recombinant CYP, pro-luciferin dealkylation, luminescence, p450-cyp3a4; series mostly up to 57.1 µM; activity, negative = inhibition: at the top concentration.
With `Clc1ccc2c(N3CCC(CCC4CCN(c5ncnc6cc(Cl)ccc56)CC4)CC3)ncnc2c1`, the activity, negative = inhibition was -31.6% [at 11.4 µM] (inactive).
`Fc1ccc2c(c1)C(c1ccncc1)=NNC(c1ccc(Cl)cc1)=N2`: the AC50 is 1.78 µM (active).
As for `COc1cccc(C(=O)Nc2ccc(NC(=O)c3ccco3)cn2)c1`, the activity, negative = inhibition was -4.16% [at 2.29 µM] (inactive).
For `CCCCN=c1sc(C(=O)OC)cc(=O)n1CCCC`, the “activity, negative = inhibition” value is -0.264% (inactive).
For `C[C@@H]1[C@H]2CC[C@@H]3[C@@H]4CC=C5C[C@@H](N(C)C)CC[C@]5(C)[C@@H]4CC[C@@]32CN1C`, the activity, negative = inhibition is 8.89% [at 25.6 µM] (inactive).
Still for that read-out and setting: in the case of `CN1[C@@H](CC(=O)c2ccccc2)CCC[C@@H]1C[C@@H](O)c1ccccc1` it was -4.36% (inactive); in that of `Cc1ccc([N+](=O)[O-])cc1NC(=S)NC(=O)C(C)(C)C`, 10.2% (inactive).
Still for that read-out and setting: in the case of `CCC(C)Nc1nc(OCC(F)(F)F)nc(OCC(F)(F)F)n1` (stereo not given) it was 4.7% [at 11.4 µM] (inactive).
In the case of `COC(=O)[C@@]1(Cc2ccccc2)[C@H]2c3cc(C(=O)N4CCCC4)n(C)c3C[C@H]2CN1C(=O)c1ccccc1`, the AC50 is 3.98 µM (active).
The same measure, in the same setting: in the case of `Cc1ccc(C(=O)NNC(=S)NC(=O)c2ccc(Cl)cc2)cc1` it was 14.1 µM (active); in that of `Cc1cc(NC(=O)COC(=O)c2ccc(S(=O)(=O)N3CCCc4ccccc43)cc2)no1`, 0.891 µM (active).
`COc1ccc(CNc2cc(-c3cccnc3)ncn2)c(OC)c1`: the AC50 is 1.58 µM (active).
In the case of `O=C(Nc1cccc(OC(=O)c2cccnc2)c1)c1cccnc1`, the activity, negative = inhibition was -4.22% [at 2.29 µM] (inactive).
Same read-out and setting: in the case of `COc1ccc(NC(=O)N2CCC3(CC2)CCN(S(C)(=O)=O)CC3)cc1` it was -21.9% (inactive).
Turning to `COc1cccc(-c2cc(C(=O)Nc3cccc(O)c3)no2)c1`, the AC50 is 10 µM (active).
Same read-out and setting: with `O=c1cnc2cnc(N3CCNCC3)nc2n1Cc1ccc(F)cc1` the figure was 7.94 µM (active).
In the case of `Nc1ccc(N=Nc2ccc(-c3ccc(O)cc3)cc2)c2ccc(S(=O)(=O)O)cc12`, the activity, negative = inhibition is -11.1% [at 11.4 µM] (inactive).
As to `O=C1Nc2ccccc2C1=Nc1cccc2ncccc12`, the activity, negative = inhibition was -14.3% [at 11.4 µM] (inactive).
The same measure, in the same setting: with `COC(=O)c1ccc(NC(=S)NC2CCCCC2)cc1` the figure was -15.8% (inactive).
On to `COc1ccc(-n2c(CNC(=O)c3cc(OC)c(OC)c(OC)c3)n[nH]c2=S)cc1`, for which the half-maximal activity concentration (AC50) is 7.94 µM (active).
Take `Cc1nc2cccc([N+](=O)[O-])c2n1CCCN(C)C`: the activity, negative = inhibition is -0.756% [at 11.4 µM] (inactive).
On the same count and under the same terms, with `CC1=NN(c2ccccc2)C(=O)[C@@H]1N=Nc1ccc(S(N)(=O)=O)cc1` the figure was -5.5% [at 11.4 µM] (inactive).
With `CCOC(=O)Cc1csc(NC(=O)c2ccc(Cl)nc2)n1`, the AC50 is 14.1 µM (active).
Same read-out and setting: with `c1ccc2c(N3CCOCC3)nc(-c3ccoc3)nc2c1` the figure was 6.31 µM (active).
As to `Cc1ccc(-n2nc3ccc(NC(=O)c4ccc5c(c4)OCO5)cc3n2)cc1`, the AC50 is 8.91 µM (active).
With `CCOc1ccc(N2C(=O)CS/C2=N/NC(=O)COc2ccc3ccccc3c2)cc1`, the AC50 is 0.891 µM (active).
On the same count and under the same terms, with `COc1ccccc1CNc1ccnc(-c2cccc(C#N)c2)n1` the figure was 3.98 µM (active).
Consider `Clc1ccc(-c2cc3ccccc3[nH]2)cc1`, for which the “activity, negative = inhibition” value is -20.2% (inactive).
With `CC(C)NC(=O)N1CCCC2(CCN(C(=O)c3cc(C(F)(F)F)cc(C(F)(F)F)c3)CC2)C1`, the AC50 is 25.1 µM (active).
Regarding `COC(=O)[C@H](CCSC)NC(=O)C/C=C\[C@@H](C)[C@@H](CO)OC`, the activity, negative = inhibition is -14.3% [at 11.4 µM] (inactive).
The same measure, in the same setting: in the case of `COCCn1c(=O)c(-c2ccc(F)cc2)nc2cnc(N3CCOCC3)nc21` it was 9.22% (inactive); in that of `COC(=O)c1cc(C#N)c(NCc2ccc(Cl)cc2Cl)nc1C`, -2.03% (inactive).
On to `CCOC(=O)c1sc2c(c1C)c(=O)c(C(=O)OCC)cn2CC`, for which the “activity, negative = inhibition” value is -3.84% (inactive).
Still for that read-out and setting: with `CNC(=O)c1nnn(Cc2ccccc2)c1NC(=O)C(F)(F)F` the figure was 11.1% (inactive).
For `Cc1ccc(-c2nnc(-c3ccccc3S(=O)(=O)Cc3ccc(Cl)cc3)o2)cc1`, the AC50 was 3.98 µM (active).
In the case of `COc1ccc(S(=O)(=O)NC2(C(F)(F)F)N=C3SCCN3C2=O)cc1` (stereo not given), the “activity, negative = inhibition” value is -11.2% (inactive).
The same measure, in the same setting: in the case of `C/C(=N\NC(=O)c1cccc(C)c1)c1cccc(NC(=O)c2ccco2)c1` it was -7.23% [at 2.29 µM] (inactive); in that of `CC(=O)N1CCC2(CC1)CCN(C(=O)Nc1cccc(F)c1)CC2`, -34.7% (inactive).
In the case of `CC(C)c1cc(CN(C)C)c(O)c(C(C)(C)C)c1`, the activity, negative = inhibition was -5.68% [at 11.4 µM] (inactive).
On the same count and under the same terms, in the case of `CCNc1ncc2nc(-c3ccc(Cl)cc3)c(=O)n(C[C@H]3CCCO3)c2n1` it was 1.12% (inactive).
`N[C@@H](Cn1ccc(=O)n(Cc2ccccc2C(=O)O)c1=O)C(=O)O`: the “activity, negative = inhibition” value is -9.72% (inactive).
Consider `Cc1nn(Cc2c(F)c(F)c(F)c(F)c2F)c(C)c1NC(=O)c1c(-c2ccccc2)nn(-c2ccccc2)c1C`, for which the half-maximal activity concentration (AC50) is 2.24 µM (active).
Still for that read-out and setting: in the case of `CC(C)OP(=O)(OC(C)C)C(NC(=O)c1ccc(Br)cc1)c1ccccc1` (stereo not given) it was 11.2 µM (active).
With `O=C(CCN1C(=O)c2ccccc2C1=O)NC(=S)Nc1cccc(Cl)c1`, the AC50 is 15.8 µM (active).
In the case of `FC(F)(F)c1ccccc1-c1nc(NCc2cccnc2)c2ccccc2n1`, the AC50 was 2 µM (active).
On the same count and under the same terms, in the case of `Cc1ccc(SCCNC(=O)c2ccc(C)c(S(=O)(=O)Nc3ccccc3C)c2)cc1` it was 0.631 µM (active); in that of `CCC(=O)Nc1ccccc1C(=O)OCC(=O)c1cccc2ccccc12`, 11.2 µM (active).
In the case of `Cn1nc(-c2ccccc2)c(C(=O)Nc2ccc(Cl)cc2)c1Cl`, the “activity, negative = inhibition” value was -29.6% (inactive).
Take `Fc1cc2nc(-c3ccncc3)[nH]c2cc1F`: the AC50 is 1.41 µM (active).
With `CN(C)c1ccc(-c2cncnc2Nc2ccc(F)cc2)cc1`, the AC50 is 0.794 µM (active).
With `CCc1ncc(CO)n1Cc1cccc2ccccc12`, the activity, negative = inhibition was -11.4% [at 11.4 µM] (inactive).
For the compound `O=C(O)C1C2C=CC(C2)C1C(=O)N1CCN(C/C=C/c2ccccc2)CC1` (stereo not given), the “activity, negative = inhibition” value is -12.1% (inactive).
For the compound `CN1CCC2(CC1)CCN(C(=O)c1ccncc1)CC2`, the “activity, negative = inhibition” value was -7.59% (inactive).
For the compound `Cc1ccc(-n2ncc3c(=O)n(CC(=O)NCC4CCCO4)cnc32)cc1` (stereo not given), the “activity, negative = inhibition” value was -21.5% (inactive).
On to `COc1ccccc1/C=C/C(=O)c1c2c(c(C)[nH]c1=O)CCCC2`, for which the AC50 is 3.98 µM (active).
Consider `CCOc1nc(NCCc2ccc(OC)c(OC)c2)nc(NC(C)(C)CO)n1`, for which the AC50 was 11.2 µM (active).
Regarding `Cn1c(=S)c2[nH]c(SCCN3CCCC3)nc2n(C)c1=O`, the activity, negative = inhibition is -16% [at 11.4 µM] (inactive).
With `Cc1c(NC(=S)N/N=C/c2ccc(O)cc2)c(=O)n(-c2ccccc2)n1C`, the “activity, negative = inhibition” value is -17.4% (inactive).
The same measure, in the same setting: with `CCOC(=O)/C(=C/Nc1ccccc1)[N+](=O)[O-]` the figure was -3.29% (inactive).
Take `N[C@H](CCCC(=O)O)C(=O)O`: the “activity, negative = inhibition” value is -2.17% (inactive).

For the origin of these results see PubChem BioAssay AID1851 (National Center for Advancing Translational Sciences (NCATS), 2009).
